This is an account of results in PubChem BioAssay (EPA / NIEHS).

The nature of experiment [1]: APR_HepG2_NuclearSize_72hr: Apredica 72-hour HepG2 Assay for Nuclear Size (AID 2282925). Particulars: high-content imaging, actives raise or lower the signal. The method, boiled down:
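HepG2 cells were exposed to compounds at ten concentrations from 0.39 to 200 uM (duplicate, 0.5% DMSO final) for 72 hr. After fixation in 3.7% formaldehyde, nuclei were stained with Hoechst 33342 (2 ug/mL) and imaged at 20x.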

Experiment [2] is described as follows: ATG_CRE_CIS: Attagene CIS-FACTORIAL HepG2 Assay for human cAMP Responsive Element (CRE) binding protein 3 (AID 2282926). Particulars: HepG2 CRE cis-reporter, Attagene multiplexed mRNA; actives raise or lower the signal. The method, boiled down: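 Human liver HepG2, transient MRTU transfection, 24 h compound exposure. Total RNA → oligo(dT) RT → PCR → 6-FAM primer extension → HpaI cut → CE. Activity called both directions vs DMSO.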

Experiment [3] deals with CCAAT/enhancer-binding protein beta (Homo sapiens) (UniProt P17676). The experiment is described as follows: ATG_C_EBP_CIS: Attagene CIS-FACTORIAL HepG2 Assay for human CCAAT/Enhancer Binding Protein (C/EBP) beta (AID 2282927). Particulars: HepG2 Attagene cis-factorial transcription factor reporter; actives raise or lower the signal. The method, boiled down:
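RT-PCR/capillary electrophoresis fluorescence of reporter mRNA, 24 h post-dose, in HepG2 cells carrying transfected cis-promoter reporter units. Bidirectional curve fitting against DMSO baseline captures gain or loss of signal.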

A short description of experiment [4]: ATG_CMV_CIS: Attagene CIS-FACTORIAL HepG2 Assay for human CMV (Internal Marker) (AID 2282928).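 Also: endpoint acts as a background internal control marker rather than a target.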 Particulars: HepG2 CMV promoter reporter, transcription factor profiling; actives raise or lower the signal. The essentials: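 After transient transfection of HepG2 with reporter transcription units driven by cis-regulatory promoters, cells receive test chemical for 24 h. Labeled reporter amplicons, digested with HpaI, are sized and quantified by capillary electrophoresis against DMSO.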

Experiment [5] in a line: ATG_DR4_LXR_CIS: Attagene CIS-FACTORIAL HepG2 Assay for human Liver X Receptor (LXR), DR4 submotif (AID 2282929). Particulars: HepG2 Attagene DR4 cis-reporter, mRNA transcription; actives raise or lower the signal. The method, boiled down:
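Cells were transfected with multiple reporter transcription units, exposed to chemicals for 24 hours, then lysed for RNA. Reporter mRNA induction was measured by RT-PCR with capillary electrophoresis detection and fitted in both directions relative to DMSO.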

In experiment [6] the target is Aryl hydrocarbon receptor (Homo sapiens) (UniProt P35869). Kind of experiment: ATG_Ahr_CIS: Attagene CIS-FACTORIAL HepG2 Assay for human Aryl Hydrocarbon Receptor (Ahr) (AID 2282930). Particulars: HepG2 AhR cis-factorial reporter transcription; actives raise or lower the signal. The essentials:
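HepG2 cells transiently transfected with cis-element-driven multiplexed reporter transcription units; endogenous transcription factor activity measured as reporter mRNA 24 h after dosing. RT-PCR, 6-FAM labelling, HpaI digestion, capillary electrophoresis; bidirectional fitting versus DMSO baseline.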

Experiment [7] is described as follows: ATG_AP_1_CIS: Attagene CIS-FACTORIAL HepG2 Assay for human Activator Protein 1 (AP-1) (AID 2282931). To be noted: HepG2 Attagene cis-factorial AP-1 reporter mRNA; actives raise or lower the signal. The essentials:
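Endogenous transcription-factor activity in human HepG2 liver cells is read through a cis-promoter reporter transcript, sampled 24 h after dosing. Detection uses RT-PCR with capillary electrophoresis; values come from bidirectional fitting relative to DMSO.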

Experiment [8] in a line: ATG_AP_2_CIS: Attagene CIS-FACTORIAL HepG2 Assay for human Activator Protein 2 (AP-2) (AID 2282932). To be noted: HepG2 AP-2 cis-reporter, Attagene transcription factor profiling; actives raise or lower the signal. The method, boiled down:
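Bidirectional curve fitting against DMSO was applied to reporter mRNA signals from HepG2 cells 24 h after dosing. Cis-promoter reporter units, transiently transfected, were read by RT-PCR plus capillary electrophoresis.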

Experiment [9] is described as follows: ATG_BRE_CIS: Attagene CIS-FACTORIAL HepG2 Assay for human Bone Morphogenetic Protein (BMP) Response Element (BRE) (AID 2282933). Particulars: HepG2 BMP response element reporter, Attagene transcription factor profiling; actives raise or lower the signal. The essentials: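 A HepG2 multiplex reporter system measured inducible reporter mRNA 24 h post-dosing. Detection: RT-PCR, 6-FAM primer extension, HpaI digestion, capillary electrophoresis. Activity fitted bidirectionally relative to DMSO.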

In experiment [10] the target is Retinoic acid receptor alpha (Homo sapiens) (UniProt P10276). Kind of experiment: ATG_DR5_RAR_CIS: Attagene CIS-FACTORIAL HepG2 Assay for human Retinoic Acid Receptor Alpha (RARE), DR5 submotif (AID 2282934). Particulars: HepG2 Attagene cis-factorial RARE DR5 reporter, mRNA; actives raise or lower the signal. The essentials: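 HepG2 cells transiently transfected with multiplexed reporter units under cis (DR5 RARE) promoters, so endogenous transcription factor activity is measured. After 24 h compound exposure, reporter mRNA is quantified by RT-PCR with fluorescent labelling and capillary electrophoresis; bidirectional fitting versus DMSO.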
Chain of Retinoic acid receptor alpha (Homo sapiens) (P10276 whole entry, looked up): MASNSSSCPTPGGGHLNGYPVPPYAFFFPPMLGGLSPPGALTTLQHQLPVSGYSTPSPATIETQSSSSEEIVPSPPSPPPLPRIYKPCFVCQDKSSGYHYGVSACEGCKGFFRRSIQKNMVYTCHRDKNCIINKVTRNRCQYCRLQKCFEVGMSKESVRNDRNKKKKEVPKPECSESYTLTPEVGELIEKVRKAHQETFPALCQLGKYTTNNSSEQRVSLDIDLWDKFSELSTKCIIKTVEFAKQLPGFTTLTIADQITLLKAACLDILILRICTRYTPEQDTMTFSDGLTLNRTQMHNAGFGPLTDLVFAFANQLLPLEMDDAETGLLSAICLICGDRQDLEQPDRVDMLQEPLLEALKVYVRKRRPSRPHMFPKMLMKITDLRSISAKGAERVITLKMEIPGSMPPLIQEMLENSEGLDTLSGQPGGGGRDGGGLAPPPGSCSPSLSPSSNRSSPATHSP

The target in experiment [11] is Transcription factor E2F1 (Homo sapiens) (UniProt Q01094). The experiment is described as follows: ATG_E2F_CIS: Attagene CIS-FACTORIAL HepG2 Assay for human E2F Transcription Factor 1 (AID 2282935). To be noted: HepG2 Attagene cis-reporter, E2F reporter RNA transcripts; actives raise or lower the signal. The essentials:
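Multiplexed cis-reporter assay: HepG2, transient transfection, 24 h dosing, mRNA quantitation by labeled RT-PCR and CE.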

Experiment [12] is described as follows: ATG_E_Box_CIS: Attagene CIS-FACTORIAL HepG2 Assay for human Enhancer Box (E-box) (AID 2282936). Particulars: HepG2 E-box cis-reporter transcription, actives raise or lower the signal. The method, boiled down: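 Multiplexed CIS reporter system in transiently transfected HepG2 cells measures native transcription factor activity. Reporter RNA after 24 h exposure is profiled by RT-PCR-capillary electrophoresis.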

Experiment [13] in a line: ATG_M_61_CIS: Attagene CIS-FACTORIAL HepG2 Assay for M61 Transcription Factor (Internal Marker) (AID 2282937). To be noted: HepG2 Attagene CIS-FACTORIAL M61 internal marker reporter; actives raise or lower the signal. The method, boiled down: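 Cells were transfected with reporter units under cis-regulatory promoters, treated with chemicals for 24 h, then lysed for RNA. Reporter transcripts were quantified by RT-PCR and capillary electrophoresis, and activity was fitted bidirectionally against DMSO.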

Experiment [14] can be described thus: ATG_EGR_CIS: Attagene CIS-FACTORIAL HepG2 Assay for human Early Growth Response 1 (EGR1) (AID 2282938). To be noted: HepG2 Attagene CIS-FACTORIAL EGR reporter mRNA; actives raise or lower the signal. The essentials:
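Endogenous TF activity in HepG2 liver cells was gauged through cis-promoter reporter constructs transiently transfected. After 24 h dosing, reporter mRNA was quantified by RT-PCR and capillary electrophoresis, and curves fitted in both directions versus DMSO.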

The nature of experiment [15]: ATG_M_19_CIS: Attagene CIS-FACTORIAL HepG2 Assay for M19 Transcription Factor (Internal Marker) (AID 2282939). To be noted: HepG2 Attagene CIS-FACTORIAL M19 internal marker reporter; actives raise or lower the signal. The method, boiled down:
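Chemical-treated HepG2 (24 h) with MRTU constructs; reporter transcripts detected by fluorescent RT-PCR fragment analysis on capillary electrophoresis. Internal background marker, DMSO as baseline.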

Experiment [16] is described as follows: ATG_ERE_CIS: Attagene CIS-FACTORIAL HepG2 Assay for Estrogen Response Element (ERE) (AID 2282940). Particulars: HepG2 ERE cis-reporter, Attagene RNA transcript; actives raise or lower the signal. The method, boiled down: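 Human liver cells (HepG2) bearing transiently transfected, promoter-regulated reporter units were exposed 24 h. Reporter mRNA induction was detected by capillary electrophoresis of labelled RT-PCR products and fitted bidirectionally to DMSO.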

Experiment [17] in a line: ATG_Ets_CIS: Attagene CIS-FACTORIAL HepG2 Assay for human Erythroblast Transformation Specific (ETS) (AID 2282941). Particulars: HepG2 ETS cis-reporter transcription, actives raise or lower the signal. The essentials: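 Human HepG2 hepatoma cells were transiently transfected with promoter-driven reporter constructs and treated for 24 hours. Reporter transcripts were quantified by RT-PCR with fluorescent primer extension; bidirectional curve fitting used DMSO as reference.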

The target in experiment [18] is Hepatocyte nuclear factor 3-beta (Homo sapiens) (UniProt Q9Y261). Kind of experiment: ATG_FoxA2_CIS: Attagene CIS-FACTORIAL HepG2 Assay for human Forkhead box A2 (FOXA2) (AID 2282942). To be noted: HepG2 cis-reporter transcription factor activity, 24 h; actives raise or lower the signal. The essentials: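 Endogenous transcription factor activity was read in HepG2 cells carrying transiently transfected cis-promoter reporter units. After 24 h dosing, reporter mRNA was quantified by RT-PCR and capillary electrophoresis, and values fitted bidirectionally versus DMSO.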
Chain of Hepatocyte nuclear factor 3-beta (Homo sapiens) (Q9Y261 whole entry, looked up): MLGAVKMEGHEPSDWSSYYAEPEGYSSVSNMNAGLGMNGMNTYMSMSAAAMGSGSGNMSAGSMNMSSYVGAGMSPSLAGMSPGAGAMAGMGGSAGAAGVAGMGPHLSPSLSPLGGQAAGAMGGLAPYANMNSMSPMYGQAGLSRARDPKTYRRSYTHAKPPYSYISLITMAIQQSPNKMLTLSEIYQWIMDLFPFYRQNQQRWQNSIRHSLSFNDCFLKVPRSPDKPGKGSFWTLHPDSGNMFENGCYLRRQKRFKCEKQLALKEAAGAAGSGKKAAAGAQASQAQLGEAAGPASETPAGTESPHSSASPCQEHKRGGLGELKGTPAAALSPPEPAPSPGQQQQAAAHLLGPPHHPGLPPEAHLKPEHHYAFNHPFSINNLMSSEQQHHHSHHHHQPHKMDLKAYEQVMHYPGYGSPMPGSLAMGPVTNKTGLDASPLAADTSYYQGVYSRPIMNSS

A short description of experiment [19]: ATG_FoxO_CIS: Attagene CIS-FACTORIAL HepG2 Assay for human Forkhead box O (FoxO) (AID 2282943). Particulars: HepG2 Attagene cis-reporter, FoxO element, mRNA; actives raise or lower the signal. The method, boiled down: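 HepG2 cells transiently transfected with cis-promoter-driven multiple reporter transcription units; 24 h after chemical dosing, reporter mRNA quantified by RT-PCR, fluorescent primer extension, HpaI digestion and capillary electrophoresis. Bidirectional fitting versus DMSO baseline.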

The nature of experiment [20]: ATG_GATA_CIS: Attagene CIS-FACTORIAL HepG2 Assay for human GATA Binding Protein (AID 2282944). To be noted: HepG2 GATA cis-element reporter, Attagene multiplex mRNA; actives raise or lower the signal. The method, boiled down:
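Transfected cis-reporter HepG2 cells were treated with chemicals for 24 hours. Total RNA was then converted to cDNA, amplified with reporter-specific primers and analysed by fluorescent capillary electrophoresis, using DMSO-treated wells as baseline.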

Each structure is given as a SMILES string. Some compounds were tested as several samples or in several runs, with calls that do not always agree. Activity calls are given as the source filed them. The calls were made as follows: active = hit-call score of the fitted dose curve at least 0.9, where 1 is the maximum; inactive = score below 0.9.

Chain of CCAAT/enhancer-binding protein beta (Homo sapiens) (P17676 whole entry, looked up): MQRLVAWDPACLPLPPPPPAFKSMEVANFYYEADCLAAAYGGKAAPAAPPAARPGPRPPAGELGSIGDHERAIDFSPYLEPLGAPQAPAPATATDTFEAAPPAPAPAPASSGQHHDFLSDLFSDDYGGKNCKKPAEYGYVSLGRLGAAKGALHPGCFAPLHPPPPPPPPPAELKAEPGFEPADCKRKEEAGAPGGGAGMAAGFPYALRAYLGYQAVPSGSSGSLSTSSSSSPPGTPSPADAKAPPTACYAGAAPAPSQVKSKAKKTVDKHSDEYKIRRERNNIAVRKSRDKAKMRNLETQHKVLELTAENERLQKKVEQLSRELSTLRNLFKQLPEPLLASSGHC
Chain of Aryl hydrocarbon receptor (Homo sapiens) (P35869 whole entry, looked up): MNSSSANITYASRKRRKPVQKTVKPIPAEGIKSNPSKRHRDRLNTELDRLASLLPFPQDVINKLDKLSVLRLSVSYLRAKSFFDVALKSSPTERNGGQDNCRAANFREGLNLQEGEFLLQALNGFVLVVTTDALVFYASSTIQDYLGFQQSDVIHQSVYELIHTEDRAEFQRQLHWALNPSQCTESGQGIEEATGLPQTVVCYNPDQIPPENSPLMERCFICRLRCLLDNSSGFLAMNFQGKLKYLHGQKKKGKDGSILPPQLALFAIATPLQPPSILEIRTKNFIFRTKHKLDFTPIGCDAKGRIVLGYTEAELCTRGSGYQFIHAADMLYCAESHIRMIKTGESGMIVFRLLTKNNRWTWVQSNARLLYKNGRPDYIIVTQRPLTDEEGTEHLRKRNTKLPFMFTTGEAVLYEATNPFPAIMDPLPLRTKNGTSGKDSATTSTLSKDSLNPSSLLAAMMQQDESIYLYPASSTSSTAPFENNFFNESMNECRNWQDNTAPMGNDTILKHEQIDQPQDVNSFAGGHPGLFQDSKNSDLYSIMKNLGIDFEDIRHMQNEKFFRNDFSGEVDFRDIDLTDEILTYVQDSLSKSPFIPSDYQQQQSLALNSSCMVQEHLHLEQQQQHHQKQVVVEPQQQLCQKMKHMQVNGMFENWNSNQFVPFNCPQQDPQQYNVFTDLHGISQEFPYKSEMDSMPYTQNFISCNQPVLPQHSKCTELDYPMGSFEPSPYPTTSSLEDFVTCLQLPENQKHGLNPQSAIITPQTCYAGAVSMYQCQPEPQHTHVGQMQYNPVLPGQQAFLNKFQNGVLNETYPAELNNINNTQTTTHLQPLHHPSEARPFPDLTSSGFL
Chain of Transcription factor E2F1 (Homo sapiens) (Q01094 whole entry, looked up): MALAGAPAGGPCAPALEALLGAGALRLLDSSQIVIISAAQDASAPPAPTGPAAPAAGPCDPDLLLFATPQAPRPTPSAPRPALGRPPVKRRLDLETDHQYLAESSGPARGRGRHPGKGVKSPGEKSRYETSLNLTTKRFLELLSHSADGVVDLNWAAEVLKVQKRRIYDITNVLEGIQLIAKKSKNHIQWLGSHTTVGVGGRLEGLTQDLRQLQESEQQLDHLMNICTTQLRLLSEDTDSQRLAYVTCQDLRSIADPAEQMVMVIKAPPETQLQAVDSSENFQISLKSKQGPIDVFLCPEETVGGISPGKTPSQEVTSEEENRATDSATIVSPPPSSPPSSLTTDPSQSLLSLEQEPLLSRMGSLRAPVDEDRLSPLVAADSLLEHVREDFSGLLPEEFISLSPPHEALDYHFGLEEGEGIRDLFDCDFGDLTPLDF

With `O=C(O)C1(C(=O)Nc2ccc(Cl)cc2Cl)CC1`, the call in experiment [1], in [2], in experiment [3], in [4], in experiment [5] and in experiment [6] was inactive. The call in experiment [7], in experiment [8], in experiment [9], in experiment [10], in experiment [11] and in experiment [12] was inactive. For the same compound, the compound was called inactive in [13], in experiment [14], in experiment [15], in experiment [16], in [17] and in experiment [18]. Further, the compound was classed as inactive in experiment [19] and in experiment [20].

With `C#CCOC(=O)[C@@H](C)Oc1ccc(Oc2ncc(Cl)cc2F)cc1`, the outcome in experiment [1], in [2], in experiment [3], in experiment [4], in [5] and in experiment [6] was inactive. In addition, the call in [7], in experiment [8], in [9], in experiment [10], in [11] and in experiment [12] was inactive. Besides, the outcome in experiment [13], in experiment [15], in experiment [16], in [17], in experiment [18] and in experiment [19] was inactive. Moreover, the compound was called inactive in experiment [20].

On to `COC(=O)c1ccccc1S(=O)(=O)NC(=O)Nc1nc(OC(F)F)cc(OC(F)F)n1`, for which the compound was called inactive in experiment [1], in experiment [2], in experiment [3], in experiment [4], in experiment [5] and in experiment [6]. Further, the call in experiment [7], in experiment [8], in experiment [9], in [10], in experiment [11] and in experiment [12] was inactive. For the same compound, the call in [13], in experiment [15], in experiment [16], in experiment [17], in [18] and in experiment [19] was inactive. Moreover, the result in [20] was inactive.

The term AC50 denotes the midpoint of the concentration-response curve, whichever way the signal moves. `COc1nc(C)nc(NC(=O)NS(=O)(=O)c2ccccc2OCCCl)n1`: the outcome in experiment [1], in [2], in [3], in experiment [4], in experiment [5] and in experiment [6] was inactive. Also, the call in experiment [8], in experiment [9], in experiment [10], in experiment [11], in experiment [12] and in [13] was inactive. The outcome in experiment [14], in [15], in experiment [16], in [17], in experiment [18] and in [19] was inactive. Also, the half-maximal activity concentration (AC50) in experiment [5] is 9.13 µM (active).

Take `C=CCOC(Cn1ccnc1)c1ccc(Cl)cc1Cl` (configuration not stated): the result in [1], in experiment [6], in experiment [11], in experiment [12], in [13] and in [15] was inactive. Also, the compound was classed as inactive in [17], in [18] and in experiment [19]. Besides, the half-maximal activity concentration (AC50) in experiment [2] is 12.9 µM (active); in experiment [3] it was 12.4 µM (active); in experiment [4], 33 µM (active); in experiment [5], 76.1 µM (active); in experiment [7], 50 µM (active); in experiment [8], 50 µM (active). Moreover, the AC50 in experiment [9] is 33.7 µM (active); in [14] it was 30.9 µM (active).

As to `C[C@]12CC[C@@H]3c4ccc(O)cc4C[C@@H](CCCCCCCCCS(=O)CCCC(F)(F)C(F)(F)F)[C@H]3[C@@H]1CC[C@@H]2O` (some centres not stated), the result in [1], in experiment [2], in experiment [3], in [4], in experiment [5] and in experiment [6] was inactive. For the same compound, the compound was classed as inactive in experiment [7], in [8], in experiment [9], in experiment [10], in experiment [11] and in experiment [12]. Moreover, the call in experiment [13], in experiment [15], in experiment [16], in experiment [17], in experiment [18] and in experiment [19] was inactive.
